Where “and” joins values, the source holds several entries; their conditions need not be identical. Identical values can stand only once.
Tests used:
Assay in all cases: growth AUC relative to DMSO control (median of replicates) (fraction); higher = more growth (less inhibition), active = hit call of the paper
Conditions in all cases: 20 µM; 24 h;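 active = AUC reduced over 20% with Padj below 0.05 in at least 2 of 3 replicates; inactive = otherwise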
Coprococcus comes = test system: Coprococcus comes
Summary of the method: (§1)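 In round-bottom 96-well plates sealed with pierced gas-permeable seals, gut bacterial monocultures in mGAM were grown anaerobically at 37 °C from OD600 0.05 with 20 µM compound (1% DMSO). OD600 readings were taken hourly for 24 h, and the minimum OD was set to 0. Area under the growth curve was then normalised to the plate median of solvent-only wells, or to row and column medians on the industrial chemical plate. The value given is the median of three biological replicates grown on separate days.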

Escherichia coli ED1a = test system: Escherichia coli ED1a
Summary of the method: as §1

Escherichia coli IAI1 = test system: Escherichia coli IAI1
Summary of the method: as §1

Eubacterium rectale = test system: Eubacterium rectale
Summary of the method: as §1

[1] = test system: Fusobacterium nucleatum subsp. animalis
Summary of the method: as §1

Lactobacillus gasseri = test system: Lactobacillus gasseri
Summary of the method: as §1

Lactobacillus paracasei = test system: Lactobacillus paracasei
Summary of the method: as §1

Odoribacter splanchnicus = test system: Odoribacter splanchnicus
Summary of the method: as §1

[2] = test system: Parabacteroides distasonis
Summary of the method: as §1

Parabacteroides merdae = test system: Parabacteroides merdae
Summary of the method: as §1

Roseburia intestinalis = test system: Roseburia intestinalis
Summary of the method: as §1

Streptococcus salivarius = test system: Streptococcus salivarius
Summary of the method: as §1

Measured: growth AUC

NCCO.O=C(O)c1nc(Cl)ccc1Cl
inactive: Coprococcus comes 1.05 | Escherichia coli ED1a 1.01 | Escherichia coli IAI1 1.01 | Eubacterium rectale 0.912 | [1] 1.04 | Lactobacillus gasseri 0.979 | Lactobacillus paracasei 1.02 | Odoribacter splanchnicus 1.02 | [2] 1.02 | Parabacteroides merdae 1.01 | Roseburia intestinalis 1.03 | Streptococcus salivarius 1.05

ClC1=C(Cl)[C@]2(Cl)[C@@H]3[C@H]4C[C@H]([C@@H]5O[C@H]45)[C@@H]3[C@@]1(Cl)C2(Cl)Cl
inactive: Coprococcus comes 0.943 | Escherichia coli ED1a 0.994 | Escherichia coli IAI1 0.966 | Eubacterium rectale 1.02 | [1] 1.05 | Lactobacillus gasseri 0.936 | Lactobacillus paracasei 0.963 | Odoribacter splanchnicus 0.998 | [2] 0.897 | Parabacteroides merdae 0.946 | Roseburia intestinalis 0.909 | Streptococcus salivarius 0.963

COC(=O)/C=C(/C)OP(=O)(OC)OC
inactive: Coprococcus comes 1.02 and 1.04 | Escherichia coli ED1a 1.01 and 1.05 | Escherichia coli IAI1 0.997 and 1.04 | Eubacterium rectale 1.03 and 1.05 | [1] 1.03 and 1.22 | Lactobacillus gasseri 0.973 and 1.01 | Lactobacillus paracasei 0.956 and 1.04 | Odoribacter splanchnicus 1.09 and 0.835 | [2] 0.972 and 0.999 | Parabacteroides merdae 1 and 1.05 | Roseburia intestinalis 1.02 and 0.985 | Streptococcus salivarius 0.944 and 1

N#Cc1c(Cl)cccc1Cl
inactive: Coprococcus comes 0.994 | Escherichia coli ED1a 0.999 | Escherichia coli IAI1 1.03 | Eubacterium rectale 0.936 | [1] 1.04 | Lactobacillus gasseri 1.17 | Lactobacillus paracasei 0.884 | Odoribacter splanchnicus 1.01 | [2] 1.04 | Parabacteroides merdae 1.01 | Roseburia intestinalis 1.07 | Streptococcus salivarius 0.951

COP(N)(=O)SC (stereo not drawn)
inactive: Coprococcus comes 1.08 | Escherichia coli ED1a 1.03 | Escherichia coli IAI1 1.02 | Eubacterium rectale 1.08 | [1] 1.11 | Lactobacillus gasseri 0.836 | Lactobacillus paracasei 1.07 | Odoribacter splanchnicus 1.04 | [2] 1.01 | Parabacteroides merdae 1.06 | Roseburia intestinalis 1 | Streptococcus salivarius 0.996

S=C1NCCN1
inactive: Coprococcus comes 1.02 | Escherichia coli ED1a 1.01 | Escherichia coli IAI1 1.01 | Eubacterium rectale 1.04 | [1] 1.08 | Lactobacillus gasseri 1.02 | Lactobacillus paracasei 0.923 | Odoribacter splanchnicus 1.04 | [2] 1.05 | Parabacteroides merdae 1.04 | Roseburia intestinalis 1.01 | Streptococcus salivarius 0.992

CCOP(=O)(NC(C)C)Oc1ccc(S(C)=O)c(C)c1 (stereo not drawn)
inactive: Coprococcus comes 1.04 | Escherichia coli ED1a 1.03 | Escherichia coli IAI1 1.04 | Eubacterium rectale 1.05 | [1] 1.09 | Lactobacillus gasseri 1.07 | Lactobacillus paracasei 0.975 | Odoribacter splanchnicus 1.01 | [2] 1.13 | Parabacteroides merdae 1.05 | Roseburia intestinalis 1.05 | Streptococcus salivarius 1.05

C[C@@H](Oc1ccc(Oc2ccc(C(F)(F)F)cn2)cc1)C(=O)O
inactive: Coprococcus comes 1.03 | Escherichia coli ED1a 1 | Escherichia coli IAI1 1 | Eubacterium rectale 1.06 | [1] 1.06 | Lactobacillus gasseri 0.867 | Lactobacillus paracasei 1.02 | Odoribacter splanchnicus 1.03 | [2] 1.01 | Parabacteroides merdae 1.07 | Roseburia intestinalis 0.99 | Streptococcus salivarius 1.05

CS(=O)(=O)NC(=O)c1cc(Oc2ccc(C(F)(F)F)cc2Cl)ccc1[N+](=O)[O-]
inactive: Coprococcus comes 0.926 | Escherichia coli ED1a 0.971 | Escherichia coli IAI1 0.962 | Eubacterium rectale 1.09 | [1] 0.906 | Lactobacillus gasseri 0.958 | Lactobacillus paracasei 1.01 | Odoribacter splanchnicus 1.09 | [2] 0.984 | Parabacteroides merdae 0.978 | Roseburia intestinalis 0.966 | Streptococcus salivarius 0.917

CCC(C)n1c(=O)[nH]c(C)c(Br)c1=O (stereo not drawn)
inactive: Coprococcus comes 1.02 | Escherichia coli ED1a 0.979 | Escherichia coli IAI1 0.94 | Eubacterium rectale 1.07 | [1] 1.01 | Lactobacillus gasseri 0.869 | Lactobacillus paracasei 1.03 | Odoribacter splanchnicus 0.461 | [2] 0.926 | Parabacteroides merdae 0.891 | Roseburia intestinalis 0.975 | Streptococcus salivarius 0.901

CC(C)(O)C(Cl)(Cl)Cl.CC(C)(O)C(Cl)(Cl)Cl.O
inactive: Coprococcus comes 1.04 | Escherichia coli ED1a 1.01 | Escherichia coli IAI1 1.02 | Eubacterium rectale 0.942 | [1] 1.1 | Lactobacillus gasseri 1.06 | Lactobacillus paracasei 1.02 | Odoribacter splanchnicus 0.967 | [2] 1.05 | Parabacteroides merdae 0.987 | Roseburia intestinalis 1.01 | Streptococcus salivarius 1.05

CNC(=O)Oc1ccccc1C(C)C
inactive: Coprococcus comes 1.04 | Escherichia coli ED1a 1.01 | Escherichia coli IAI1 1.02 | Eubacterium rectale 1.07 | [1] 1.07 | Lactobacillus gasseri 1.04 | Lactobacillus paracasei 0.861 | Odoribacter splanchnicus 1.03 | [2] 0.998 | Parabacteroides merdae 1.03 | Roseburia intestinalis 1.06 | Streptococcus salivarius 1.04

CCCCOCN(C(=O)CCl)c1c(CC)cccc1CC
inactive: Coprococcus comes 0.996 | Escherichia coli ED1a 1.02 | Escherichia coli IAI1 1.04 | Eubacterium rectale 1.03 | [1] 1.12 | Lactobacillus gasseri 1.02 | Lactobacillus paracasei 1.04 | Odoribacter splanchnicus 0.909 | [2] 0.963 | Parabacteroides merdae 0.976 | Roseburia intestinalis 0.97 | Streptococcus salivarius 0.915

CCCN(CC1CC1)c1c([N+](=O)[O-])cc(C(F)(F)F)cc1[N+](=O)[O-]
inactive: Coprococcus comes 0.995 | Escherichia coli ED1a 1.01 | Escherichia coli IAI1 1.03 | Eubacterium rectale 1 | [1] 1.09 | Lactobacillus gasseri 1.11 | Lactobacillus paracasei 0.977 | Odoribacter splanchnicus 0.943 | [2] 1.03 | Parabacteroides merdae 1.03 | Roseburia intestinalis 1.06 | Streptococcus salivarius 1.03

Nc1nc(N)nc(N)n1
active: Odoribacter splanchnicus 0.119
inactive: Coprococcus comes 0.978 | Escherichia coli ED1a 0.991 | Escherichia coli IAI1 1.02 | Eubacterium rectale 0.944 | [1] 1 | Lactobacillus gasseri 1.01 | Lactobacillus paracasei 1.05 | [2] 1.23 | Parabacteroides merdae 0.981 | Roseburia intestinalis 1.09 | Streptococcus salivarius 1.02

C[Si](Cn1cncn1)(c1ccc(F)cc1)c1ccc(F)cc1
inactive: Escherichia coli ED1a 0.982 | Escherichia coli IAI1 0.946 | [1] 0.9 | Lactobacillus gasseri 1.04 | Lactobacillus paracasei 0.925 | Odoribacter splanchnicus 0.925 | [2] 0.915 | Parabacteroides merdae 0.964 | Roseburia intestinalis 0.853 | Streptococcus salivarius 0.988
active: Coprococcus comes 0.412 | Eubacterium rectale 0.504

O=S(=O)(c1ccc(Cl)cc1)c1cc(Cl)c(Cl)cc1Cl
inactive: Coprococcus comes 0.987 | Escherichia coli ED1a 0.98 | Escherichia coli IAI1 0.99 | Eubacterium rectale 0.926 | [1] 0.9 | Lactobacillus gasseri 0.99 | Lactobacillus paracasei 0.731 | Odoribacter splanchnicus 1.01 | [2] 0.971 | Parabacteroides merdae 0.984 | Roseburia intestinalis 0.989 | Streptococcus salivarius 0.999

CCOC(=O)C(C)OC(=O)c1cc(Oc2ccc(C(F)(F)F)cc2Cl)ccc1[N+](=O)[O-] (stereo not drawn)
active: [2] 0.789 | Roseburia intestinalis 0.78
inactive: Coprococcus comes 0.933 | Escherichia coli ED1a 1.01 | Escherichia coli IAI1 0.964 | Eubacterium rectale 1.01 | [1] 0.999 | Lactobacillus gasseri 0.86 | Lactobacillus paracasei 0.973 | Odoribacter splanchnicus 0.891 | Parabacteroides merdae 0.885 | Streptococcus salivarius 0.903

CN(C)S(=O)(=O)N(SC(F)(Cl)Cl)c1ccccc1
inactive: Coprococcus comes 1.04 | Escherichia coli ED1a 1.03 | Escherichia coli IAI1 1.01 | Eubacterium rectale 1.09 | [1] 1.06 | Lactobacillus gasseri 1.03 | Lactobacillus paracasei 1.07 | Odoribacter splanchnicus 1.04 | [2] 1.02 | Parabacteroides merdae 0.99 | Roseburia intestinalis 0.993 | Streptococcus salivarius 0.998

CCNP(=S)(OC)O/C(C)=C/C(=O)OC(C)C (stereo not drawn)
inactive: Coprococcus comes 0.987 | Escherichia coli ED1a 1 | Escherichia coli IAI1 0.951 | Eubacterium rectale 1.13 | [1] 0.981 | Lactobacillus gasseri 0.968 | Lactobacillus paracasei 0.994 | Odoribacter splanchnicus 0.956 | [2] 0.991 | Parabacteroides merdae 0.963 | Roseburia intestinalis 1.05 | Streptococcus salivarius 0.99

CNC(=S)S
inactive: Coprococcus comes 1.03 | Escherichia coli ED1a 1.02 | Escherichia coli IAI1 1.02 | Eubacterium rectale 1.03 | [1] 1.08 | Lactobacillus gasseri 1.02 | Lactobacillus paracasei 1.1 | Odoribacter splanchnicus 1.05 | [2] 1.03 | Parabacteroides merdae 1.05 | Roseburia intestinalis 1.1 | Streptococcus salivarius 0.997

CCOc1ccccc1OS(=O)(=O)NC(=O)Nc1nc(OC)cc(OC)n1
inactive: Coprococcus comes 1.01 | Escherichia coli ED1a 1.01 | Escherichia coli IAI1 1.01 | Eubacterium rectale 0.938 | [1] 1 | Lactobacillus gasseri 1.11 | Lactobacillus paracasei 0.736 | Odoribacter splanchnicus 1.15 | [2] 1.02 | Parabacteroides merdae 1.02 | Roseburia intestinalis 0.92 | Streptococcus salivarius 0.966

CCCCCCCCn1sccc1=O
active: Lactobacillus gasseri 0.757 | [2] 0.129 | Parabacteroides merdae 0.00935 | Roseburia intestinalis 0.449
inactive: Coprococcus comes 0.958 | Escherichia coli ED1a 0.944 | Escherichia coli IAI1 0.938 | Eubacterium rectale 0.868 | [1] 0.83 | Lactobacillus paracasei 1.01 | Odoribacter splanchnicus 0.597 | Streptococcus salivarius 0.815

Clc1nc(Cl)nc(Nc2ccccc2Cl)n1
inactive: Coprococcus comes 1.03 | Escherichia coli ED1a 1.01 | Escherichia coli IAI1 0.998 | Eubacterium rectale 0.859 | [1] 1.02 | Lactobacillus gasseri 0.991 | Lactobacillus paracasei 1.01 | Odoribacter splanchnicus 1.08 | [2] 1.04 | Parabacteroides merdae 0.969 | Roseburia intestinalis 1.04 | Streptococcus salivarius 1.03

Reference: the supplement of paper PMC12669032
